These results are taken from PubChem BioAssay AID504339 (National Center for Advancing Translational Sciences (NCATS), 2011).

In all, about 390,000 compounds went through this assay and about 17,000 (4.4%) were called active. About 8% were inconclusive and are not listed. The sample holds actives, similar compounds and a random draw of the others, so the mix is not that of the screen. Calls follow the shape of the dose curve; as a rule, active = well fitted inhibition curve with a large enough effect; inconclusive = small, poorly fitted or top-dose-only effect; inactive = no such curve, though single readings can be large or run the other way.
% is scaled to controls: 0 for no effect and ±100 for the full control effect; potency is read from the fitted curve at half-maximal effect.

Lysine-specific demethylase 4A (Homo sapiens), sequence (O75164 whole entry, looked up, the tested form may be a part): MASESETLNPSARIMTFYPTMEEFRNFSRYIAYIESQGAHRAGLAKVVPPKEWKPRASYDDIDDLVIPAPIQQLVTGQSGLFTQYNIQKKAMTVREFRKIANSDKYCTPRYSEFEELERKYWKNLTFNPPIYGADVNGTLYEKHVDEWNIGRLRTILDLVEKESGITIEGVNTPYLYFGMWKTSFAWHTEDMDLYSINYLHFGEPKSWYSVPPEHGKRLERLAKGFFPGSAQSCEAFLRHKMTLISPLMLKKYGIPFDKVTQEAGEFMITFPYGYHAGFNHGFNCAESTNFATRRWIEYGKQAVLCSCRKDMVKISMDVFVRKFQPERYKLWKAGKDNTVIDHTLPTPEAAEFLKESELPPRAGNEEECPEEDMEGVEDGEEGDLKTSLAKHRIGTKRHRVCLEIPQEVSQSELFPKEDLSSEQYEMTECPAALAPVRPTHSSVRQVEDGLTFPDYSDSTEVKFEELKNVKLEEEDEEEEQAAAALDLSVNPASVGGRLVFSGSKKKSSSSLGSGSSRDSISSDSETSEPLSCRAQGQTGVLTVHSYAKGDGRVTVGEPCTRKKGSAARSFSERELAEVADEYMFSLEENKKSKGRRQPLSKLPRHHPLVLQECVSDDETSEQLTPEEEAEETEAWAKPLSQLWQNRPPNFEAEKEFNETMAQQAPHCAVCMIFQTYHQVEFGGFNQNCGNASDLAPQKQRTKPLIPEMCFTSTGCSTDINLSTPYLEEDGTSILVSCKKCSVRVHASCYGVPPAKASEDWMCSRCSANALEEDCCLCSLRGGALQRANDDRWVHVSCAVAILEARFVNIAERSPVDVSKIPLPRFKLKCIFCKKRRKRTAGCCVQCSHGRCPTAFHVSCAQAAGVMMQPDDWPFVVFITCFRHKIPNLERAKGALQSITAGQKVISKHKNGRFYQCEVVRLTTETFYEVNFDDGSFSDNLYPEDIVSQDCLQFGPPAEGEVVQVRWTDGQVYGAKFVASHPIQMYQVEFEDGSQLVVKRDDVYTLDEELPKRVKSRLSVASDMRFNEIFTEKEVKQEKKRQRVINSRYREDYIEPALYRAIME

The test has as its target Lysine-specific demethylase 4A (Homo sapiens) (UniProt O75164). In words: qHTS Assay for Inhibitors of JMJD2A-Tudor Domain. Also: nearly all actives have a fitted effect of over 50% in size. The following applies: AlphaScreen JMJD2A-Tudor / H3K4me3 peptide binding; series mostly up to 114 µM; activity change, negative = inhibition: at the top concentration.
As for `COc1ccc(NC(=O)CCCc2nnc3n(CCC(C)C)c(=O)c4sccc4n23)c(OC)c1`, the “activity change, negative = inhibition” value was -32.6% (inactive). Regarding `CCOC(=O)c1ccccc1NC(=O)c1sc2nc(-c3ccc(F)cc3)cn2c1C`, the “activity change, negative = inhibition” value was -18.2% (inactive). The same measure, in the same setting: the same measure for `CCCCN(C)CCC(=O)Nc1ccc(Cl)cc1`: 11% [at 57.1 µM] (inactive); for `O=C(CC(c1cccs1)N1Cc2ccccc2C1=O)Nc1ccc(F)c(F)c1` (centres undefined): -6.41% (inactive).

Turning to `CCn1c(SCC(=O)NC2=NCCS2)nnc1C(C)NC(=O)c1ccccc1F` (centres undefined), the “activity change, negative = inhibition” value is 0.714% (inactive). Same read-out and setting: the same measure for `COc1ccc(N2CCN(Cc3nnc(-c4ccccc4)o3)CC2)cc1`: -22.4% (inactive). Take `O=C(Nc1cccc(Cl)c1N1CCOCC1)c1ccc2c(c1)OCCO2`: the “activity change, negative = inhibition” value was -11.1% (inactive).

As for `Cc1ccc(NC(=O)Nc2sc3nc4n(c(=O)c3c2C)CCC(C)CC4)c(Cl)c1` (centres undefined), the “activity change, negative = inhibition” value was -6.18% (inactive). `COC(CCN(C)C)(c1ccccc1)c1ccccc1`: the “activity change, negative = inhibition” value was -9.55% (inactive). On the same count and under the same terms, the same measure for `COc1ccc(CCNC(=O)Cn2c(=O)n(-c3ccccc3)c(=O)c3c(C)c(C)sc32)cc1OC`: -16.7% (inactive).

As to `Clc1ccc(-n2nnnc2CN2CCCCC2)cc1Cl`, the “activity change, negative = inhibition” value is 6.72% (inactive).

Take `COc1ccc(CCNC(=O)c2nn(C)c3c2CSc2ccccc2-3)cc1OC`: the “activity change, negative = inhibition” value is -6.95% (inactive). Still for that read-out and setting: the same measure for `CCOC(=O)c1ccc(NC(=O)CCS(=O)(=O)c2ccc3c(c2)oc(=O)n3C)cc1`: -10% (inactive); for `COc1cccc(NC(=O)C(=O)NCC(c2ccc3c(c2)OCO3)N2CCN(C)CC2)c1` (centres undefined): 3.55% (inactive); for `Cc1ccccc1NC(=S)N(CCCN1CCOCC1)Cc1cccs1`: -11.6% (inactive).

With `O=C(CN1CCN(Cc2ccc(Cl)cc2)C1=O)NCc1ccc(F)cc1`, the “activity change, negative = inhibition” value is -17% (inactive). Still for that read-out and setting: the same measure for `COC(=O)C1=C(C)NC2=C(C(=O)c3ccccc32)C1c1ccc(-c2ccc(C(=O)O)cc2)o1` (centres undefined): -17.6% [at 11.4 µM] (inactive); for `CCOc1ccccc1C(=O)NC1(C(F)(F)F)C(=O)Nc2c1c(=O)[nH]c(=O)n2-c1ccc(F)cc1` (centres undefined): 2.41% (inactive). On to `O=C(N[C@@H](Cc1ccccc1)C(=O)OCc1ccccc1)c1nc[nH]c1C(=O)NC1CCNCC1`, for which the “activity change, negative = inhibition” value was -31.2% (inactive). Regarding `O=C(Cc1ccc(Cl)cc1)NCC(c1cccs1)S(=O)(=O)c1ccc(Cl)cc1` (centres undefined), the “activity change, negative = inhibition” value was -13.3% (inactive).

On to `COc1ccc(N2CCN(C(=O)CSCc3nc(-c4ccccc4Cl)oc3C)CC2)cc1`, for which the Potency is 50.1 µM (active). With `COc1ccc(C2C(=O)N(C3CCCCCC3)CC(=O)N2CCc2ccc(Cl)cc2)cc1OC` (centres undefined), the “activity change, negative = inhibition” value was -33.6% (inactive). As for `Cc1cccc(NC(=O)c2cc3c(C)nn(-c4ccccc4)c3s2)c1`, the “activity change, negative = inhibition” value was 0.687% (inactive).

For `CCOn1c(=O)c(=O)n(O)c2ccccc21`, the Potency is 44.7 µM (active).

As for `COc1ccc(CCNS(=O)(=O)c2cc(-c3cc(C)no3)ccc2C)cc1OC`, the “activity change, negative = inhibition” value is -8.77% (inactive).

On to `Cc1ccc(OCc2nnc(SC3CCc4ccccc4C3=O)n2C)cc1` (centres undefined), for which the Potency was 28.2 µM (active). Regarding `CCN(CC)S(=O)(=O)c1ccc(NC(=O)c2cnc(C)cn2)cc1`, the “activity change, negative = inhibition” value is 0.664% (inactive).

On to `COC(=O)C(C)Oc1ccc2c(c1)O/C(=C\c1cccc(Br)c1)C2=O` (centres undefined), for which the “activity change, negative = inhibition” value is -35.5% (inactive). Still for that read-out and setting: the same measure for `Cc1ccc2nc(COc3cccc(NC(=O)c4cccc(Cl)c4)c3)cc(=O)n2c1`: -13.3% (inactive); for `CC(=O)c1ccccc1NC(=O)C1CC(=O)N(c2ccc3c(c2)OCCO3)C1` (centres undefined): -18.8% (inactive). As to `Cc1ccc(-c2nn(-c3ccccc3)cc2/C=C2\SC(=S)N(CCCCCC(=O)O)C2=O)o1`, the Potency is 14.1 µM (active). Regarding `CC(=O)c1c(C)n(-c2ccc(N(C)C)cc2)c2ccc(OCC(N)=O)cc12`, the Potency was 79.4 µM (active). As for `Cc1cccc(N2CCN(C3=C(c4ccccc4)C(=O)c4ccccc43)CC2)c1C`, the Potency was 5.62 µM (active).

Take `CCOC(=O)c1c(C)[nH]c(C)c1S(=O)(=O)N1CCC(C(=O)Nc2ccc(C)c(Cl)c2)CC1`: the “activity change, negative = inhibition” value was 1.95% (inactive).

Take `Cc1cc(C)cc(NC(c2nnc(-c3cccc(F)c3)o2)c2ccc(F)cc2Cl)c1` (centres undefined): the “activity change, negative = inhibition” value is -17.8% (inactive). On to `COc1ccc(-c2nnc(SCC(=O)Nc3ccc(C(C)C)cc3)nc2-c2ccc(OC)c(OC)c2)cc1OC`, for which the “activity change, negative = inhibition” value is -8% (inactive). For `CN(C(=O)CN1C(=O)/C(=C/c2ccc(Cl)cc2)SC1=S)C1CCS(=O)(=O)C1` (centres undefined), the “activity change, negative = inhibition” value is -0.694% (inactive).

In the case of `CC(=O)N1CC[n+]2c(-c3ccc([N+](=O)[O-])cc3)csc21`, the Potency is 7.94 µM (active).

Consider `O=C(O)CSC(NC(=O)c1cccnc1)(C(F)(F)F)C(F)(F)F`, for which the Potency was 89.1 µM (active). Take `O=C(Cn1cnc2c(OCc3ccccc3)ncnc21)NCc1nc2ccccc2[nH]1`: the Potency was 56.2 µM (active). With `Cc1cc(C)c(/C=C/c2onc(C)c2S(=O)(=O)N2CCC(C(=O)Nc3ccc(Cl)cc3C)CC2)c(C)c1`, the “activity change, negative = inhibition” value was -1.92% (inactive). In the case of `CCOC(=O)c1c(NC(=O)c2cc(CC)on2)sc(C(C)=O)c1C`, the “activity change, negative = inhibition” value is 4.78% (inactive). As for `O=C(NCCc1ccc(Cl)cc1)c1ccc2c(c1)N(Cc1ccc(F)cc1)C(=O)CS2`, the “activity change, negative = inhibition” value was -13.5% (inactive). Regarding `COc1ccc(C2=NC3(CCCCC3)N(CC(=O)Nc3ccc(C(C)C)cc3)C2=O)cc1`, the “activity change, negative = inhibition” value is -11.7% (inactive).

As to `CCOc1c(CNCc2ccc(C(=O)O)cc2)cccc1OC`, the “activity change, negative = inhibition” value is 0% (inactive). On the same count and under the same terms, the same measure for `CCOCCCn1c(SCC(=O)Nc2ccc(CC)cc2)nc2ccccc2c1=O`: 9.33% (inactive); for `Cc1ccccc1OCC(=O)N(Cc1cccc(F)c1)C1CCS(=O)(=O)C1` (centres undefined): -5.52% (inactive); for `CCN(CC)CCNC(=O)Cn1cnc2sc(C)c(S(=O)(=O)N3CCOCC3)c2c1=O`: -3.57% (inactive). Turning to `Cc1cccc(N2CCN(C(=O)c3cnc(N4CCCC4)nc3C)CC2)c1C`, the “activity change, negative = inhibition” value is -5.3% (inactive).
